# Results as given in article PMC7862700, “An all-to-all approach to the identification of sequence-specific readers for epigenetic DNA modifications on cytosine”.
# What was measured:
# Assay in all cases: DAPPL (digital affinity profiling via proximity ligation, sequencing); 10 mM Tris-HCl pH 7.5, 50 mM NaCl, 1 mM DTT, 4% glycerol, room temperature, 30 min; GST-TFs on glutathione beads, 16-mer random dsDNA library, 0.1% formaldehyde crosslink after washing; high values mean tight binding
# [1] = target: T1, FEV (Homo sapiens, UniProt Q99581 1-238); conditions: protein: recombinant; tags: N-terminal GST; dsDNA, one strand shown
# T1 sequence: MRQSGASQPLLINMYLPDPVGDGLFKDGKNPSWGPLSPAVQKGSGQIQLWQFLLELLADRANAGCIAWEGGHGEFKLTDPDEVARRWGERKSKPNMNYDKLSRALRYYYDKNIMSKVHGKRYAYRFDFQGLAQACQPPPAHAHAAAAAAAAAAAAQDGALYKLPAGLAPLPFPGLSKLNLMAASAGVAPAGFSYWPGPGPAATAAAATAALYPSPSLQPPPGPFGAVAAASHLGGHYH
# How it was run: (§1)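 Binding signal is each hexamer's read frequency for a factor divided by its frequency in the tag-only sample. The factors were GST-fused human transcription factors from yeast, captured on glutathione beads, DNA-barcoded and pooled with that sample. Pools were incubated with 200 nmole of a random double-stranded 16-mer DNA library in Tris/NaCl/DTT/glycerol buffer at room temperature for 30 min, then washed, crosslinked with 0.1% formaldehyde, proximity-ligated with BsaI/T4 ligase (1 h, 37 °C), PCR-amplified and sequenced on an Illumina NextSeq500.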
# [2] = target: ETV5 (Homo sapiens, UniProt P41161 1-510); conditions: protein: recombinant; tags: N-terminal GST; dsDNA, one strand shown
# ETV5, sequence (P41161 whole entry): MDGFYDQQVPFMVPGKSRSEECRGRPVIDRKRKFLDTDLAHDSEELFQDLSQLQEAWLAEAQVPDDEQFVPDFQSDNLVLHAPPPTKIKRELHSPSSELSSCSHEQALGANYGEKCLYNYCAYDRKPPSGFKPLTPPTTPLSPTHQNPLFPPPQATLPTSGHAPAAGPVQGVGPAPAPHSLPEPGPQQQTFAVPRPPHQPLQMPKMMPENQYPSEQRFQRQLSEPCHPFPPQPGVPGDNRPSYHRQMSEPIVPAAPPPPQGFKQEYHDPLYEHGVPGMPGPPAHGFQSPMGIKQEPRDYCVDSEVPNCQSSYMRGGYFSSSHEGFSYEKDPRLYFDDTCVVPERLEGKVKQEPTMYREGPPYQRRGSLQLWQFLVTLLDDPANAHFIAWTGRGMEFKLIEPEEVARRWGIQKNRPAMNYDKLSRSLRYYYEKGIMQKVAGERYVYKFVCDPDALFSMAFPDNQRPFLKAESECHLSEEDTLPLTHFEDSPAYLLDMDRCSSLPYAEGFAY
# How it was run: as §1
# [3] = target: HSF1 (Homo sapiens, UniProt Q00613 1-529); conditions: protein: recombinant; tags: N-terminal GST; chain copies: 3; dsDNA, one strand shown
# HSF1, sequence (Q00613 whole entry): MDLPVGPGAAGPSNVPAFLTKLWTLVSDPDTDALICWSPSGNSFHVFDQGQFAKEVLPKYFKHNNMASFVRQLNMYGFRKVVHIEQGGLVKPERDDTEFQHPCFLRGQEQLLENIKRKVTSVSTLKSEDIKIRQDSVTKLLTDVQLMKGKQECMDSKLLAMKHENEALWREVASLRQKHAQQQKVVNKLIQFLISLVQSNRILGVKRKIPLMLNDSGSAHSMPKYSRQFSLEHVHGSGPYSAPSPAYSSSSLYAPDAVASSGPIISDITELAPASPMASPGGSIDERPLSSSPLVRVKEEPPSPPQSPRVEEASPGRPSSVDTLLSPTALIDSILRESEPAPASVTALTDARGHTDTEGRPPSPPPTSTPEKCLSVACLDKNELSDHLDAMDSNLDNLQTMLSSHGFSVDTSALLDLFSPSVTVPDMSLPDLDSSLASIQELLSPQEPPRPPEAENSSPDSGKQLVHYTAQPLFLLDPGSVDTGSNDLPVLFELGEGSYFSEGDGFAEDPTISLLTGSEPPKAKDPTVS
# How it was run: as §1
# [4] = target: T2, SPIC (Homo sapiens, UniProt Q8N5J4 1-248); conditions: protein: recombinant; tags: N-terminal GST; dsDNA, one strand shown
# T2 sequence: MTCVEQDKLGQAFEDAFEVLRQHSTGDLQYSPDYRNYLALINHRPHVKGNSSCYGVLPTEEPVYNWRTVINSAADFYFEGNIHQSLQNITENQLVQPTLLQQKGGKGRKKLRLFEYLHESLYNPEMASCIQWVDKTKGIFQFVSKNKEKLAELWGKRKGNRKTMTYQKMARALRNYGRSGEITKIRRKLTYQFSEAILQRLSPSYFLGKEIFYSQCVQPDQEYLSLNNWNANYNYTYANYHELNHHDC
# How it was run: as §1
# [5] = target: ELF4 (Homo sapiens, UniProt Q99607 1-663); conditions: protein: recombinant; tags: N-terminal GST; dsDNA, one strand shown
# ELF4, sequence (Q99607 whole entry): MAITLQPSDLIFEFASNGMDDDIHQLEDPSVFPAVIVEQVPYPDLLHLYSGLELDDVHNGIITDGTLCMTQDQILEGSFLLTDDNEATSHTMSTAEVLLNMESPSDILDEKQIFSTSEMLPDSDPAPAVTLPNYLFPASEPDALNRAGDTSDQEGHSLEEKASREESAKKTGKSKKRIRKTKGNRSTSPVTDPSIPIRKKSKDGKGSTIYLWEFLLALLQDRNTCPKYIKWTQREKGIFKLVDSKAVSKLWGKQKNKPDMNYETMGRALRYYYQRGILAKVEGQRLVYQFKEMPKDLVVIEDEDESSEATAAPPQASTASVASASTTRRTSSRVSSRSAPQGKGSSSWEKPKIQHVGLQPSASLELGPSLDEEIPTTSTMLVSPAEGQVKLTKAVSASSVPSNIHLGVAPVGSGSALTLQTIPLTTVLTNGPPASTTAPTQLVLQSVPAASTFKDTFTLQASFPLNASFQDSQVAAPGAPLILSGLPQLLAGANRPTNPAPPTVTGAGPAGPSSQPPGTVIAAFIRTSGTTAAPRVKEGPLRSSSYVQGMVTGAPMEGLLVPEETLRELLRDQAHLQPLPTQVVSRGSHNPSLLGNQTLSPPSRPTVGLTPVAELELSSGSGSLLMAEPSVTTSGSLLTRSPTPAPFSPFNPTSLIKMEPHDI
# How it was run: as §1
# [6] = target: T3, ELK4 (Homo sapiens, UniProt P28324-2 1-405); conditions: protein: recombinant; tags: N-terminal GST; dsDNA, one strand shown
# T3 sequence: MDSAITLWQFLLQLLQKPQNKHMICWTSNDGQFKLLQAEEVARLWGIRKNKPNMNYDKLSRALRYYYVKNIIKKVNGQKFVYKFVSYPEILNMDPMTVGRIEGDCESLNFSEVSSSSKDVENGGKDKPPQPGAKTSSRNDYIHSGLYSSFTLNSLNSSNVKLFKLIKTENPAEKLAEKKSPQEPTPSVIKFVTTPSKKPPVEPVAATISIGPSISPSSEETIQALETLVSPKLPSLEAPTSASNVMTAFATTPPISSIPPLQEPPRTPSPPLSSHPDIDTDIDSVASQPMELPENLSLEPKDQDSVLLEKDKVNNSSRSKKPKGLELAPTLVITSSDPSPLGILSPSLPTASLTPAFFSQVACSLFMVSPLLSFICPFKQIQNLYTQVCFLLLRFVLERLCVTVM
# How it was run: as §1
# [7] = target: T4, ETV2 (Homo sapiens, UniProt O00321 1-342); conditions: protein: recombinant; tags: N-terminal GST; dsDNA, one strand shown
# T4 sequence: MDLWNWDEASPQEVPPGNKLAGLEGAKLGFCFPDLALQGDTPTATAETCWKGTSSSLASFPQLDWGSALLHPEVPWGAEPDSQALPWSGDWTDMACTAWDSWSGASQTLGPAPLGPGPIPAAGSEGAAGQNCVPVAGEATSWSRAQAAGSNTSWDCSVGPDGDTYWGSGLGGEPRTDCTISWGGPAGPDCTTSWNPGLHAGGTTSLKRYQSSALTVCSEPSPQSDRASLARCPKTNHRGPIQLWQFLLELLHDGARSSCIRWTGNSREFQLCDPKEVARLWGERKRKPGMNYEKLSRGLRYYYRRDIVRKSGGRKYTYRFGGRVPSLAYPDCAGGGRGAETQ
# How it was run: as §1
# [8] = target: T5, ELF3 (Homo sapiens, UniProt P78545 1-371); conditions: protein: recombinant; tags: N-terminal GST; dsDNA, one strand shown
# T5 sequence: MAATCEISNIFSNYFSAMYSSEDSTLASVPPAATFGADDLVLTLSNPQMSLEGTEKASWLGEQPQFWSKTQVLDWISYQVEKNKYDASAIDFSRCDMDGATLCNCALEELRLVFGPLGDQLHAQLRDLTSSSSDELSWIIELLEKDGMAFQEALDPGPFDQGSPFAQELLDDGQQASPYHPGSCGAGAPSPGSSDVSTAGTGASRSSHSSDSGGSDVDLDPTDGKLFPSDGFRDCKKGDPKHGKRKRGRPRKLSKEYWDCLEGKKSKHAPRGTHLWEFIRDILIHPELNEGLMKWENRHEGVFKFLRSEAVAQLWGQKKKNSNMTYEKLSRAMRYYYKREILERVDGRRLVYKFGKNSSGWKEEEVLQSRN
# How it was run: as §1
# [9] = target: CRX (Homo sapiens, UniProt O43186 1-299); conditions: protein: recombinant; tags: N-terminal GST; dsDNA, one strand shown
# CRX, sequence (O43186 whole entry): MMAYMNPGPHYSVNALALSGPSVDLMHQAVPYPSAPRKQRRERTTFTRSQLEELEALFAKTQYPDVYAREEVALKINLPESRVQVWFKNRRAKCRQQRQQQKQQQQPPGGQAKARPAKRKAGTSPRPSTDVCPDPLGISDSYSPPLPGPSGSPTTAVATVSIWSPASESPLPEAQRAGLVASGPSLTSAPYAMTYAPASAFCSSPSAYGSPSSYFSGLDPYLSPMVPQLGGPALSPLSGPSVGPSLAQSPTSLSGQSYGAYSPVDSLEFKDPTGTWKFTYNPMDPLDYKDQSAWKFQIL
# How it was run: as §1
sequence,measurement,setting,value
TCAACC,binding signal,[1],"1.19 fold enrichment (6-mer frequency, TF over GST control)"
same,binding signal,[2],"1.22 fold enrichment (6-mer frequency, TF over GST control)"
same,binding signal,[3],"1.03 fold enrichment (6-mer frequency, TF over GST control)"
same,binding signal,[4],"1.07 fold enrichment (6-mer frequency, TF over GST control)"
same,binding signal,[5],"1.19 fold enrichment (6-mer frequency, TF over GST control)"
same,binding signal,[6],"1.16 fold enrichment (6-mer frequency, TF over GST control)"
same,binding signal,[7],"1.3 fold enrichment (6-mer frequency, TF over GST control)"
same,binding signal,[8],"1.16 fold enrichment (6-mer frequency, TF over GST control)"
same,binding signal,[9],"1.09 fold enrichment (6-mer frequency, TF over GST control)"
